Source: PubChem
eIF4H FP inh = inhibitors of RNA binding by human eIF4H. inhibition, % at 35 µM. Q15056. AID 2012. eIF4H fluorescence polarization binding assay. 290,000 compounds, 0.94% hits;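 further: calls also rest on retests at 20 µM and on dose response follow-up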
ALR H2O2 inh = human ALR oxidase inhibition via reduced H2O2; P55789; purified ALR, DTT oxidation, H2O2 HRP-luminol luminescence; inhibition, % (concentration not given with the values); 290,000 compounds, 3.8% hits;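 active means mean replicate inhibition above about 79%, with every replicate also reaching it, limit read from the data; inconclusive means only one of the two criteria met; inactive means mean below limit and not every replicate reaching it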
PABP1 MLLE inh = inhibitors of microRNA-mediated deadenylation, human PABP1 MLLE binding; AID 588489; GST-MLLE / FITC-PAM2 fluorescence polarization; P11940; 360,000 compounds, 0.36% hits; inhibition, % at 20 µM; in the data active means inhibition above about 35%, passing the limit was not always enough;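 further: plate controls were DMSO wells with GST-MLLE for no effect and wells lacking GST-MLLE protein for full effect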
Target sequence (P11940 whole entry, looked up): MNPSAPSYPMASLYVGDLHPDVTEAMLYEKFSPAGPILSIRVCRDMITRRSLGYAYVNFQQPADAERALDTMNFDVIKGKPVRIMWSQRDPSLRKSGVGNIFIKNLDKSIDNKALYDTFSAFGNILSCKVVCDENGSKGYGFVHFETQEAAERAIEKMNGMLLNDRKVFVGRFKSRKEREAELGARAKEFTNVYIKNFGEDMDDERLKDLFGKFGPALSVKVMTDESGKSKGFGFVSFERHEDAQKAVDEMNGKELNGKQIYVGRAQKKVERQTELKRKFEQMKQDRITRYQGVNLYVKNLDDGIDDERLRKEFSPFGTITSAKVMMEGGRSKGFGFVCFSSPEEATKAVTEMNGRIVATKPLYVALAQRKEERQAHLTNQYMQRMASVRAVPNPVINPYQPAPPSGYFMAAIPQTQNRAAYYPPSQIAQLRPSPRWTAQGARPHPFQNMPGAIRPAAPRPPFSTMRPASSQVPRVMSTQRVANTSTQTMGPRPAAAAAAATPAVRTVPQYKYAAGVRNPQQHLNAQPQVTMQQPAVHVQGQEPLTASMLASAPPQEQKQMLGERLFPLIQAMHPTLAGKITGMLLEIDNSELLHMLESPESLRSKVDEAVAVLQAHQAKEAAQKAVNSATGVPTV
Efflux pump inh = antifungal efflux pump inhibition, Nile Red retention | S. cerevisiae Candida pump triplex | inhibition, % at 10 µM | 330,000 compounds, 0.44% hits | AID 485275;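 active means plate passing quality check with inhibition over a set limit, or well fluorescence over plate mean plus 4 SD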;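 further: Nile Red retained in pooled yeast measured as flow cytometry median fluorescence; 0% = buffer negative control and 100% = Enniatin B positive control; higher means more Nile Red kept so more efflux inhibition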
SUMO HTRF inh = inhibitors of human SUMOylation (UBC9) | P63279 | HTRF SUMOylation assay, SAE1/SAE2 + UBC9, in vitro | inhibition, % at 35 µM | 290,000 compounds, 0.36% hits | AID 2006; in the data active means inhibition above about 50%, passing the limit was not always enough; inconclusive means no clear call, values can overlap the other calls
PABP polyA inh = blocks human PABP binding to poly(A) RNA; P11940; fluorescence polarization; inhibition, % at 35 µM; 290,000 compounds, 1% hits; AID 2014;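 further: calls also rest on retests at 20 µM and on dose response follow-up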
* marks the source's active call; other numbers are inactive results; ? = inconclusive; nt = no result given. In the library only some 4.7% were active in any assay of this set; here they are far more common. Unless noted, how the calls were made is not given here.

SMILES	eIF4H FP inh	ALR H2O2 inh	PABP1 MLLE inh	Efflux pump inh	SUMO HTRF inh	PABP polyA inh
COc1cc(CNCc2cccs2)ccc1OCc1cccs1	-5	1	9	0	-10	5
CCN(CC(=O)Nc1ccccc1C(F)(F)F)C(=O)c1ccccc1OCc1ccc(F)cc1	nt	nt	3	nt	nt	nt
O=S1(=O)CC/C(=N\Nc2ccccc2)c2ccsc21	5	100*	20	0	9	-11
O=c1cnnc(SCc2ccc([N+](=O)[O-])cc2)[nH]1	-7	100*	16	1	-6	8
COc1cc(NC(=O)CSCc2ccccc2)c(C(=O)O)cc1OC	-3	76*	-18	0	7	-1
O=C(O)c1ccc(-n2cccc2/C=N\NC(=O)c2cc3cc(Br)ccc3o2)cc1	86*	87*	-7	0	43	80*
COc1cccc(C(O)c2nc(/C=C/c3ccc(C(F)(F)F)cc3)cs2)c1 (stereo not given)	nt	nt	-6	nt	nt	nt
Cc1oc(-c2cccs2)nc1CS(=O)CC(=O)NCc1ccc2c(c1)OCO2 (stereo not given)	-13	28	14	0	32	-3
Cn1ccnc1COc1ccc(C=O)cc1	-9	-6	-9	0	10	2
C=CCn1c(SCC(=O)Nc2ccccc2C)nc2sc(C)c(C)c2c1=O	-7	-3	-10	0	5	13
CC(C)OC(=O)c1c2nc3ccccc3nc2n2c1[nH]c(=O)c1ccccc12	53*	-13	nt	0	19	68*
CON(C)S(=O)(=O)NC(=O)C1=C(N2CCCC2)COC1=O	nt	-7	-5	0	nt	nt
Cc1ccccc1C(=O)N1CCN=C1SCc1ccc([N+](=O)[O-])cc1	3	nt	13	0	-2	8
N#CC1=C(N)Oc2cc(N)ccc2C1c1ccc(F)cc1 (stereo not given)	2	98*	-18	0	14	10
Cc1sc2nc(COC(=O)c3ccc(O)cc3)[nH]c(=O)c2c1C	-17	nt	-6	0	-8	-8
Cc1ccc(NC(=O)CN(c2ccc3c(c2)OCO3)S(=O)(=O)c2c(C)n[nH]c2C)cc1	3	90*	5	0	-3	12
CNC(=O)Nc1ccc2snnc2c1	-4	52	-6	0	23	7
COc1ccc(CN2C(=O)C(CC(=O)NC3CCCCC3)CC(C(=O)N(C)C)=C2C)cc1 (stereo not given)	nt	nt	2	nt	nt	nt
COc1cc(CNC(=O)Nc2nc(C(N)Cc3ccc(C(F)(F)F)cc3)cs2)cc(OC)c1OC (stereo not given)	nt	nt	-1	nt	nt	nt
O=C(Nc1ccccc1C(=O)N1CCOCC1)c1ccc(Br)cc1	-4	-12	1	0	2	5
O=S(=O)(c1ccc(N2CCC(c3ccc(Cl)cc3)=N2)cc1)N(CCO)CCO	-1	98*	27	0	41	13
Cc1ccccc1OCCCC(=O)Nc1nccs1	4	94*	13	0	-1	8
CCN(CC)S(=O)(=O)c1ccc(C2=NOC3(C2)N(C)c2ccccc2C3(C)C)cc1 (stereo not given)	6	1	-13	0	-11	1
Cc1cc(C)c(CSc2ncnc3nc[nH]c23)c(C)c1	-2	nt	-79	0	-2	28
S=C1NC2CCCCC2N1 (stereo not given)	0	-22	-136	0	-6	21
SMILES	eIF4H FP inh	ALR H2O2 inh	PABP1 MLLE inh	Efflux pump inh	SUMO HTRF inh	PABP polyA inh
COCCNC(=O)CSc1c2c(nc3ccc(Cl)cc13)CCCC2	2	98*	11	0	0	2
Cc1cc(N/N=C/c2ccccc2O)c2ccccc2n1	-1	99*	-44	1	-5	-9
CC(=O)c1cccc(NC(=O)CSc2nc(=O)n(CCCN3CCOCC3)c3c2CCC3)c1	nt	98*	-2	0	nt	nt
CC1(C)COC(c2cc3c(cc2Br)OCO3)OC1	nt	nt	2	nt	nt	nt
O=C(NCCN1CCOCC1)/C(=C/c1ccc(Cl)cc1)NC(=O)c1ccccc1	-2	-16	6	0	10	6
CCOc1ccc(OCc2ccc(C(=O)N/N=C(\C)c3ccccn3)cc2)cc1	9	-12	-3	0	-27	18
OCCC1CCCCN1CC(O)COCc1ccc(Cl)cc1 (stereo not given)	9	nt	0	0	-2	0
COCCNC(=O)C1(C)CCCN(Cc2csc3ccccc23)C1 (stereo not given)	nt	nt	18	nt	nt	nt
C#CCOCCOCCOCCNc1nc(N2CCN(C(=O)[C@H](C)n3cc(CCC(=O)O)nn3)CC2)nc(N2CCN(C(=O)[C@H](CCCCN)n3cc(CCCC)nn3)CC2)n1	nt	nt	-2	nt	nt	nt
Cc1ccc(NS(=O)(=O)c2cccc3nsnc23)cc1[N+](=O)[O-]	3	-9	14	0	-3	-9
O=S(=O)(c1ccc(Cl)c(NC(=S)N/N=C/c2ccc(O)cc2)c1)N1CCOCC1	0	99*	25	0	-1	-14
COc1ccc(NC(=O)CSc2sc3c(O)cc(=O)[nH]c3c2C#N)c(OC)c1	46	33	-19	0	7	15
N#C/C(=C/c1ccc(F)cc1)c1nnc(NC(=O)c2ccccc2)s1	88*	-1	-19	0	35	57*
Cc1ccc(-c2csc(NC(=O)CSc3nc(C)cc(=O)[nH]3)n2)cc1	-2	99*	nt	0	19	10
Cc1ccc(C(C)C)c(OCC(=O)c2c(O)c3ccccc3oc2=O)c1	nt	94*	-1	0	nt	nt
CC(C)C(c1nnnn1C1CCCC1)N1CCc2ccccc21 (stereo not given)	5	99*	5	0	7	-8
COc1ccc(N2CCN(CCC3Oc4cc([N+](=O)[O-])ccc4NC3=O)CC2)cc1 (stereo not given)	7	86*	2	0	2	3
COc1cc(CNc2ccc(C)c(C)c2)cc(OC)c1OC	-1	97*	-2	0	5	14
Cn1cccc1C(=O)Nc1ccc(N2CCOCC2)cc1	nt	97*	2	1	nt	nt
Cc1ccccc1-c1ccccc1CN1[C@@H](C(C)C)COCCS1(=O)=O	nt	nt	-24	0	nt	nt
Cc1sc2nc(COC(=O)c3ccc(Cl)c(N)c3)[nH]c(=O)c2c1C	74*	-4	-21	0	12	63*
CC1CCCCC1NC(=O)CN(C)S(=O)(=O)c1ccc2c(c1)CCC(=O)N2 (stereo not given)	-6	0	-3	0	8	10
O=C(CSc1nnc(CNC(=O)c2cccs2)o1)Nc1cccc(F)c1	-7	99*	21	0	-1	5
Cc1csc(SCC(=O)Nc2ccc3[nH]c(=O)[nH]c3c2)n1	nt	-15	-1	0	nt	nt
COc1ccc(CNc2ccc(N3CCN(C(C)=O)CC3)cc2)cc1OC	nt	nt	17	nt	nt	nt
CC(=O)N1CCc2cc(S(=O)(=O)CCC(=O)N(C)c3cc(C)ccc3C)ccc21	8	24	14	0	-6	15
COc1cccc(OC)c1C(=O)Nc1ccc(C)cc1C(=O)c1ccccc1	-13	5	19	0	13	11
CCCCOC(=O)c1ccc(NC(=O)CSC2=Nc3ccccc3C3CC=NN23)cc1 (stereo not given)	-3	100*	0	0	16	-9
